Bioassay records as filed in PubChem.
Pf Dd2 inh = inhibitors of Plasmodium falciparum Dd2 growth | P. falciparum Dd2 growth, SYBR Green, 72 h | Potency, µM (titrated, usually from 28.9 µM), actives largely listed as inhibitors | 4.3% of 120,000 active | AID 1347417; active = well fitted inhibition curve with a large enough effect; note: nearly all actives have a fitted effect of over 65% in size
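Infected erythrocytes (Dd2, 0.3% parasitemia, 2.5% hematocrit final) are added to compound in RPMI-1640/Albumax II medium, grown 72 h at 37C in low oxygen, then lysed with saponin/Triton-X containing SYBR Green and read by fluorescence.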
Each line names hits and unclear results; the compound was inactive in the other large screens. Shown is part of a subset that was picked to be rich in hits.

CCCn1ccnc1-c1c(-c2ccccc2)ncn1CC(O)COCC (stereo not drawn)	none
CCc1ccc(NC(=O)c2cc3n(n2)CC(c2ccc(Cl)cc2)OC3)cc1 (stereo not drawn)	none
Cc1cccc(-n2ncc(C(=O)N3CCN(Cc4ccccc4)CC3)c2C2CCN(C(=O)OC(C)(C)C)CC2)c1	Pf Dd2 inh 7.9µM
C=CCNC(=O)CCc1c(C)nn(-c2ccccc2)c1Oc1ccccc1	none
Cc1c(-c2ccccc2)n(-c2ccccc2O)c2nc3c(c(=O)n(C)c(=O)n3C)n12	Pf Dd2 inh 3.2µM
CC(C)NC(=O)N1CCC2(CC1)CN(C(=O)c1ccnc(N)c1)Cc1ccccc1O2	none
O=C(CN1C(=O)CNC1=O)NC1CCCN(Cc2ccccn2)C1 (stereo not drawn)	none
COCCNc1ncccc1-c1noc([C@@H]2CCCN2Cc2ccccc2OC)n1	Pf Dd2 inh 7.9µM
O=C(C1CCC1)N1CCOc2ccc(CN3CCc4ccccc4C3)cc2C1	Pf Dd2 inh 10µM
COc1cccc(Nc2sc(C(=O)c3ccc(F)cc3)c(N)c2C(=O)NCc2ccc(C)cc2)c1	Pf Dd2 inh 10µM
Cc1ccc(S(=O)(=O)c2cn(CC(=O)Nc3cccc(Cl)c3)c3ccccc3c2=O)cc1	none
Cc1ccc2c(C)c(C(=O)NCC(c3ccc(Cl)cc3)N3CCOCC3)oc2c1 (stereo not drawn)	none
O=C1c2c(nc(CNc3ccc(F)cc3)n2Cc2ccccc2)NCCN1Cc1ccccc1	none
O=C(C1CCC1)N1CCC(c2noc(C3CC3)n2)C1 (stereo not drawn)	none
COc1ccc(-c2noc(-c3nc(Cc4ccc(F)cc4)no3)n2)cc1	none
O=C(NC1CCN(c2cc(-c3cccs3)[nH]n2)C1)c1ccc2[nH]ccc2c1 (stereo not drawn)	none
O=C(NCCc1ccc(Cl)cc1)c1nc(-c2ccc(Cl)cc2Cl)c2cnccn12	Pf Dd2 inh 4.47µM
CNc1c(-c2noc(C)c2C(=O)NCCCOC)cnn1C	none
Cc1ccc(-c2nocc2CCC(=O)NCC2CCCO2)cc1 (stereo not drawn)	none
O=C(Cc1ccccc1)N1CCC2(CC1)CN(c1ccncn1)CC2CO (stereo not drawn)	none
Cc1ccc(C(=O)N2CCC3(CC2)CC(N2CCN(c4ccccc4)CC2)CCO3)cn1 (stereo not drawn)	none
O=C(NC1CCN(c2cc(-c3cccs3)[nH]n2)C1)c1ccncc1 (stereo not drawn)	none
COc1ccc(-c2nc3ccccc3s2)cc1NC(=O)COc1ccc(C)cc1	none
COCCNC(=O)C1COC2(CCN(C(=O)c3ccc(F)cc3)CC2)N1C(=O)c1cccc(C)c1 (stereo not drawn)	none
CCCCN1C(=O)C(O)(c2c(C)[nH]c3ccccc23)c2ccccc21 (stereo not drawn)	none
COc1ccc2nc(C[C@@H]3C[C@@H](C(C)C)[C@H](CNCc4ccccc4)C=C3C)[nH]c2c1	none
Cc1nc2cc(S(=O)(=O)N3CCOCC3)ccc2n1CCNC(=O)C(C)O (stereo not drawn)	none
Cc1noc(-c2ccc(OC3CN(C(=O)NCCc4ccccc4)C3)cc2)n1	none
CN1CCC(N2CCN(C(=O)c3ccncc3)CC2)C1=O (stereo not drawn)	none
Cc1ccc(Nc2c(-c3ccccc3O)nc3cc(C)ccn23)cc1	Pf Dd2 inh 5.6µM
COCCn1c(SCC(=O)c2ccc(C)cc2)nc2cc(C(=O)NC3CCCC3)ccc2c1=O	none
COc1ccccc1N1CCN(c2csc3ccccc3c2=O)CC1	none
O=C(N[C@H]1CCN2C(=O)N(c3ccc(OC(F)(F)F)cc3)C(=O)[C@@H]2C1)c1cnccn1	none
COC(=O)CNC(=O)c1nc(-c2ccc(Cl)cc2Cl)c2ccccn12	none
CCc1ccc(C2=CC(c3cccc(OC)c3OC)n3c(nc4ccccc43)N2)cc1 (stereo not drawn)	Pf Dd2 inh 8.91µM
COc1cccc(CNC(=O)C2CCN(c3cn[nH]c(=O)c3)C2)c1OC (stereo not drawn)	none
CCCn1c(C)cnc1CC1CCCN(S(=O)(=O)c2cc(OC)ccc2OC)C1 (stereo not drawn)	Pf Dd2 inh 1.3µM
O=C(c1nc(-c2ccc(Cl)nc2)c2cnccn12)N1CCOCC1	none
COc1ccc(Cl)cc1C(=O)NCC(c1ccc(N(C)C)cc1)N1CCOCC1 (stereo not drawn)	none
O=C(O)c1cc(-c2ccccc2CO)cc(S(=O)(=O)N2CCCCCC2)c1	none
O=C1NCCOCCCN(S(=O)(=O)c2ccccc2)[C@H]2CCC[C@@H]12	none
CN1c2cc(C(=O)NCc3ccccc3)ccc2C(=O)N2CCCCC21 (stereo not drawn)	none
O=C(Nc1ccc(F)cc1F)N1CCC(OC2CCN(Cc3ccccc3)CC2)CC1	none
COc1ccc(CC(=O)N2CCc3cc(OC)c(OC)cc3C2COc2cc(C)cc(C)c2)cc1OC (stereo not drawn)	Pf Dd2 inh 4µM
Cc1noc(C)c1S(=O)(=O)N1CCC(c2noc(-c3ccccc3)n2)C1 (stereo not drawn)	none
C=CCCC(=O)N1CCOc2c(O)cc(-c3nc4ccccc4s3)cc2C1	Pf Dd2 inh 11µM
COCCC(=O)NCCC1CCN(C(=O)Nc2cccc(F)c2)CC1	none
O=c1[nH]c(N2CCOCC2)nc2c1CCN(Cc1ccc(F)cc1)CC2	none
CCOC(=O)c1c(NC(=O)c2ccccc2OCC)sc2c1CCC(CC)C2 (stereo not drawn)	none
COc1cccc(NC(=O)c2cccn(Cc3ccccc3C)c2=O)c1	none
Cc1nc2nncn2c(Nc2ccc(F)cc2)c1C	none
O=C(CC1COCCN1C(=O)CCn1cccc1)NCc1ccccc1F (stereo not drawn)	none
Cc1ncoc1C(=O)N1CC(Oc2ccc(-c3nc(-c4ccccc4)no3)cc2)C1	none
COc1ccc(C2N=C(N)Nc3nc4ccccc4n32)c(OC)c1OC (stereo not drawn)	none
CCc1ccc(-n2nc(C)c3c(C(=O)N4CCN(c5ccccc5)CC4)cc(C)nc32)cc1	none
COc1ccnc(N2C[C@@H]3OCC(=O)N(CC4CC4)[C@@H]3C2)n1	none
CC1=C[C@@H](CN2CCN(CCO)CC2)[C@H](C(C)C)C[C@H]1Cc1nnc(C)o1	none
CC#CCn1cc2c3c(cccc31)[C@H](CC(C)C)N[C@H](C(=O)N1CCN(CCO)CC1)C2	Pf Dd2 inh 10µM
O=C(O)COc1ccccc1CN1CCN(Cc2cccs2)CC1	none
COc1ccc(-c2cc(-c3cccc(NC(C)=O)c3)cn3cncc23)cn1	Pf Dd2 inh 2µM
O=C(c1ccc(CS(=O)(=O)c2c(Cl)cccc2Cl)o1)N1CCN(c2ccccc2)CC1	Pf Dd2 inh 11µM
COc1ccccc1-c1noc(CCc2nc(-c3ccc(C)nn3)no2)n1	none
Cc1cc(C(=O)N2CCCC(c3nnc(Cn4ccnc4)n3C)C2)c(C)o1 (stereo not drawn)	none
